Laboratory results from article PMC4336329 (PLoS ONE, 2015).
Screen size: about 310,000 compounds; about 14,000 (4.5%) showed an effect of 50% or more. The effect is printed as a negative number. This excerpt belongs to a sample that is enriched for strong results.

Molecular target: human ether-à-go-go-related gene (hERG) potassium channel (human, UniProt Q12809)
Assay: primary screen, population patch clamp on CHO cells stably expressing hERG; higher = less effect of the substance
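Further: peak tail current of the secondary pulse compared with the same well before compound.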

Chain of human ether-à-go-go-related gene (hERG) potassium channel (Q12809 whole entry, looked up): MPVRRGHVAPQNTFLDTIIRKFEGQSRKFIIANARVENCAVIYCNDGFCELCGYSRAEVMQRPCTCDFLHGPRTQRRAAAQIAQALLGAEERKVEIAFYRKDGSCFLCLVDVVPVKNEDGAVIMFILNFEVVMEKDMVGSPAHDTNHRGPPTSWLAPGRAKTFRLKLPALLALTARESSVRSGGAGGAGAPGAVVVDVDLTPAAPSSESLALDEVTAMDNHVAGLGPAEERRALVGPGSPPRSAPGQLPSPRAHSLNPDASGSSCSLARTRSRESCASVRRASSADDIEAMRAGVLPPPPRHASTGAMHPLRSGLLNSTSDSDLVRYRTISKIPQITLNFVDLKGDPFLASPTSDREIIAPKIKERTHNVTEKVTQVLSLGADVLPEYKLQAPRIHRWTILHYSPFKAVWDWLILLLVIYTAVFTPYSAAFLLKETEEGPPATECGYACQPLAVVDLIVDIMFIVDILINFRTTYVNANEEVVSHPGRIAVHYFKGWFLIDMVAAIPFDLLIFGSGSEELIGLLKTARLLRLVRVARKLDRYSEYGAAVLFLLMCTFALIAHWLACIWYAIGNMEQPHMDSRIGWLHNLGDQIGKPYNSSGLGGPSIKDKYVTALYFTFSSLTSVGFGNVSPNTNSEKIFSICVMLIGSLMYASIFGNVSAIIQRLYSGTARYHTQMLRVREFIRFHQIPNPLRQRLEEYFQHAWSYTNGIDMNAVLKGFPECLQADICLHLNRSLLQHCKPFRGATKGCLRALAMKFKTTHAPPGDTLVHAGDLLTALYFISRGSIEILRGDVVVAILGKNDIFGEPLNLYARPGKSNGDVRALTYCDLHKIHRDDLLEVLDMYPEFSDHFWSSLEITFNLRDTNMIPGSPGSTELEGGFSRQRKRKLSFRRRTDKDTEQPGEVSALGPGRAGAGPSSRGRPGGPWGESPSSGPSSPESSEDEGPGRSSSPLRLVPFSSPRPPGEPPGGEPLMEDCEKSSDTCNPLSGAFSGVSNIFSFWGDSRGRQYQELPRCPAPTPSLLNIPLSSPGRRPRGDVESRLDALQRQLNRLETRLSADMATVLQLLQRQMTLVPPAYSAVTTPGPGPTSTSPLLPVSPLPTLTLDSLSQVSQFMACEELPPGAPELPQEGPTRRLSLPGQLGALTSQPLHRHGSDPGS

SMILES	hERG current change (%, negative = inhibition) at 10uM [%]
CCn1cc(C(=O)Nc2ccc(F)c(F)c2)cn1	7.43
COC(=O)c1c(-c2cccs2)csc1NC(=O)CSc1ncnc2sc(C)c(C)c12	0.474
Cc1cc([N+](=O)[O-])ccc1NCc1ccc2c(c1)OCCO2	5.37
CCc1nc(CN2CCN(Cc3ccc(F)c(F)c3)C(CCO)C2)c(C)[nH]1 (stereo not drawn)	14.2
CCN(CCCNC(=O)C1CCC(=O)N1Cc1ccccc1Cl)c1cccc(C)c1 (stereo not drawn)	-64.5
CC(C)n1c(N2CCN(C(=O)NCc3ccccc3)CC2)nc2ccccc21	-59.2
CCc1ccc(N(C(=O)c2csnn2)C(C(=O)NC(C)(C)C)c2ccccn2)cc1 (stereo not drawn)	-42.7
COc1cc(C(=S)N2CCOCC2)ccc1OC(=O)c1cc([N+](=O)[O-])cc([N+](=O)[O-])c1	0.943
C=CCNC(=O)c1c(N)n(-c2cccc(S(N)(=O)=O)c2)c2nc3ccccc3nc12	-4.04
Cc1ccc2nc(N3CCC(C(=O)N4CCC5(CC4)OCCO5)CC3)sc2c1	-19.8
O=C(NCC1CCCO1)C(c1cccs1)N(Cc1cccs1)C(=O)c1ccc(-c2ccccc2)[nH]1 (stereo not drawn)	7.78
CSCCC(=O)NC1CC(C)(C)Cc2c1cnn2-c1ccccc1C (stereo not drawn)	-10.4
Nc1c2c(nc3sc4c(c13)CCCC4)CCCCC2	-6.3
Cc1noc(C)c1C(=O)NCc1ccco1	0.0994
COc1ccc(C2C(C(=O)Nc3ccc(OC)c(OC)c3)c3ccccc3C(=O)N2C)cc1 (stereo not drawn)	27.7
CCCCCCn1c(SCCN2CCOCC2)nc2c1c(=O)[nH]c(=O)n2C	-74.6
CCN(C(=O)COC(=O)CNC(=O)c1ccc(C)s1)c1ccccc1	16.5
Cc1nn(C(C)C(=O)NCCCN(Cc2ccccc2)C(C)C)c(=O)c2c1sc1ccccc12 (stereo not drawn)	-11.7
O=C(N/N=C/c1cc([N+](=O)[O-])ccc1O)C1C2CCCCC21 (stereo not drawn)	3.28
COc1ccc2nc(NC(=S)NC(=O)c3ccco3)sc2c1	25.2
COC(=O)[C@@]1(Cc2ccc(F)cc2)[C@H]2c3cc(C(=O)N4CCCC4)n(CCc4ccc(O)c(O)c4)c3C[C@H]2CN1C(=O)c1ccccc1	-15.5
CN(C)Cc1nc2ccccc2c(=O)n1Cc1nc(-c2cccc([N+](=O)[O-])c2)cs1	-36.9

SMILES	hERG current change (%, negative = inhibition) at 10uM [%]
COc1ccccc1NC(=O)/C(=C\c1cccnc1)NC(=O)c1ccc(C)cc1	-71.9
CC(=O)c1ccc(-c2ccc(C(=O)NCC3CCCO3)o2)cc1 (stereo not drawn)	-50.5
CCOC(=O)C1=C(C)NC(=S)NC1c1ccc(-c2cccc(Cl)c2C)o1 (stereo not drawn)	14.4
Cc1cc(C)nc(Nc2n[nH]c(C)n2)n1	16.4
Cc1cc(N2CCCC(C(=O)Nc3cccc(Cl)c3)C2)n2ncnc2n1 (stereo not drawn)	-38
CN1CCCC(C(=O)c2ccc(Cl)cc2)C1 (stereo not drawn)	-23
CSc1ncc(/C=C2/C(=O)NC(=O)N(C)C2=O)cn1	18.8
COc1ccc(-c2ccnc3nc(-n4cccc4)nn23)cc1	-14.7
CCN1CCCC1CNC(=O)c1[nH]c2ccc(OC)cc2c1C (stereo not drawn)	-51.2
CC1CCC2(CC1)NC(=O)N(CC(=O)NCc1ccc(F)cc1)C2=O (stereo not drawn)	-21.2
CCOc1ccc(Cl)cc1S(=O)(=O)NC1CCCC1	-3.26
CCOC(=O)CN1CCC(c2cc(-c3ccc(Cl)cc3)n[nH]2)CC1	-12.5
COc1ccc(C)cc1Nc1n[n+](-c2ccccc2)c(-c2cc([N+](=O)[O-])cc(OC)c2O)s1.[Cl-]	6.15
Cc1cc2cc(CN(Cc3ccc4c(c3)OCO4)C(=O)c3ccco3)c(=O)[nH]c2cc1C	-25
CCCc1cc(=O)oc2cc(C)cc(OCC(=O)NCc3cccnc3)c12	-44.4
O=C(COc1ccc([N+](=O)[O-])cc1)N1CCN(c2nnc(-c3ccccc3)c3ccccc23)CC1	-66.5
Br.N#Cc1ccc(CSC2=NCCN2)cc1	-4.5
CCN(CC)CCOC(=O)CCc1cccc2ccccc12.O=C(O)C(=O)O	-42.6
COc1ccc(-c2[nH]ncc2CN2CCC(OCc3ccccc3)CC2)c(F)c1	-80.7
CCC(Sc1nc(C)cc(=O)[nH]1)C(=O)Nc1sc2c(c1C#N)CCCC2 (stereo not drawn)	-19.1
CC1(NC(=S)Nc2ccccc2)CCS(=O)(=O)C1 (stereo not drawn)	13.8
O=C(c1ccccc1)c1cccn1CC(=O)N1CCCCCC1	5.2

SMILES	hERG current change (%, negative = inhibition) at 10uM [%]
CCOc1ccc(N2C(=O)CC(NCC3CCCO3)C2=O)cc1 (stereo not drawn)	2.22
CCCN(CC1CC1)C(=S)Nc1ccc(C(C)=O)cc1	0.105
Cc1ccc(Cn2c(CN(C)Cc3ccccc3)nc3c2c(=O)n(C)c(=O)n3C)cc1	-21.5
COc1ccc(CCNC(=O)C2CCCN(Cc3nc(-c4cccc(Cl)c4)oc3C)C2)cc1OC (stereo not drawn)	-84.1
C/C(=N\O)C1(C)N(O)C(C)(C)C(c2ccco2)=[N+]1[O-] (stereo not drawn)	22.2
CCN(CC1CCCO1)C(=O)c1cc(COc2ccccc2SC)on1 (stereo not drawn)	-85.6
COc1ccccc1CN1CCN(S(=O)(=O)c2ccc(C)cc2)CC1	-19
CC(C)CC(=O)N1CCC(N(CCc2ccccc2)Cc2ccccc2)CC1.O=C(O)C(=O)O	-46.8
CN(Cc1ccccc1)S(=O)(=O)c1ccc(NS(=O)(=O)Cc2ccccc2)cc1	0.139
Cc1ccccc1NC(=O)CSc1nnc(CNC(=O)c2ccc3c(c2)OCO3)n1C	1.34
Cl.O=c1cc(-c2ccccc2)[nH]n1-c1nc2ccccc2[nH]1	7.02
COc1ccccc1NC(=O)Nc1nc(CC(=O)NCc2cccnc2)cs1	-13.3
COc1cccc(CNC(=O)CSC(=S)N2CCCC2)c1	2.79
CC1CN(C(=O)COC(=O)c2ccc(Cl)nc2)CC(C)O1 (stereo not drawn)	6.41
CCOc1ccc(CNC(=O)C2CCN(c3nn4c(=O)cc(C)nc4s3)CC2)cc1	-45.8
Oc1ccc(C2=Nn3c(nnc3-c3ccco3)SC2)cc1O	0.591
O=C(NNC(=O)c1ccncc1)Nc1ccc([N+](=O)[O-])cc1	11.2
COCCCNC(=O)c1cccn2c(=O)c3cc4ccccc4cc3nc12	-42.2
O=C(c1cn[nH]c1)c1cc(F)ccc1O	-2.62
Oc1ccccc1-[n+]1c(-c2ccccc2)cc(-c2ccccc2)c(O)c1-c1ccccc1.[O-][Cl+3]([O-])([O-])[O-]	15.1
O=C(O)C(=O)O.O=[N+]([O-])c1ccc(Oc2ccc(C(F)(F)F)cn2)cc1	-53.9
Cc1cc(C)c(C(=O)N(C)CC2CCCN(CCc3ccccc3F)C2)o1 (stereo not drawn)	-70.4

SMILES	hERG current change (%, negative = inhibition) at 10uM [%]
CCOC(=O)c1cc(=O)[nH]c2ccccc12	19
CCCC(=O)N1CCCC(C(=O)c2cccc(OC(C)C)c2)C1 (stereo not drawn)	3.64
Cc1nonc1C1CCCN1Cc1cn[nH]c1-c1ccc2c(c1)OCO2 (stereo not drawn)	-25.6
CCOC(=O)N1CCN(C(=O)c2ccc3c(c2)NC(=O)/C(=C/c2ccccc2)S3)CC1	-17.8
O=C(C1CCCN1S(=O)(=O)c1cccc2cccnc12)N1CCn2c1nc1ccccc12 (stereo not drawn)	-50.8
NC(=O)c1ccc(NC(=O)CCCc2nc(-c3ccccc3Cl)no2)cc1	18.4
CCCCC(CC)C(=O)Nc1cc(C(=O)NCc2ccc(C)cc2)ccc1N1CCC2(CC1)CC(c1ccccc1)=NO2 (stereo not drawn)	2.86
CCOc1cnn(-c2cc(Oc3ccc(C)cc3)ncn2)c(=O)c1Cl	-12.4
O=C(NCCCN1CCOCC1)c1cc(-c2ccc(Br)cc2)on1	-58.6
Cl.Oc1ccc2c3c1O[C@H]1c4[nH]c5ccccc5c4C[C@@]4(O)[C@@H](C2)N(CC2CC2)CC[C@]314	-63
Cc1ccc(S(=O)(=O)NC(C)(C)CSc2ncccn2)cc1	-4.42
O=C1CSC(c2cccnc2)N1c1cccc(Cl)c1 (stereo not drawn)	-1.13
O=C1N/C(=N/S(=O)(=O)c2ccccc2)S/C1=C/c1cccnc1	1.74
Cl.OC(COCC1COc2ccccc2O1)CN1CCN(c2ccccc2)CC1 (stereo not drawn)	-64.1
COc1ccc2sc(N(CCCN(C)C)C(=O)c3ccc(C(=O)c4ccccc4)cc3)nc2c1.Cl	-77.3
CCCC1C(C(=O)OCC)=C(C)NC(C)=C1C(=O)OCC	10.7
CC(C)(C)OC(=O)N1CCC(c2cc(=O)n3[nH]cc(C(=O)Nc4ccc(F)c(Cl)c4)c3n2)CC1	6.92
Oc1c(C(Nc2cccc(C(F)(F)F)c2)c2ccncc2)ccc2cccnc12 (stereo not drawn)	12.3
COC(=O)c1ccc(C(=O)OC)c(NC(=O)CN(c2ccc3c(c2)OCO3)S(C)(=O)=O)c1	-21.1
COc1cccc(CN(C)C(=O)C2CC(=O)N(c3ccc4c(c3)OCCO4)C2)c1 (stereo not drawn)	12.1
O=[N+]([O-])c1ccc(S(=O)(=O)CC(CN2CCOCC2)N2CCOCC2)cc1 (stereo not drawn)	-1.68
